Sampled rows, rich in hits. Any-hit rate of the full collection: about 7.9%.
Marburg entry inh: blocks Marburg virus binding to or entry into cells. 300,000 tested, 1.8% active. Marburg virus pseudotyped entry inhibition, cell reporter. Potency, µM (titrated, usually from 37.8 µM), without a hit: at the highest dose activity change, negative = inhibition, usual class: inhibitors. AID 540276; calls by dose curve; tested in HEK293 cells; note: potency is the fitted concentration of half-maximal effect
HCV inh: blocks hepatitis C virus. Huh7.5.1 HCVcc-Cre infection, luciferase reporter, 44 h. Potency, µM (titrated, usually from 41.8 µM), without a hit: top-dose activity change, negative = inhibition, hits mostly inhibitors. 340,000 tested, 3.4% active; active = well fitted inhibition curve with a large enough effect; inconclusive = small, poorly fitted or top-dose-only effect, or another doubt; inactive = no such curve, though single readings can be large or run the other way; note: potency is the fitted concentration of half-maximal effect
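Whole-lifecycle infectious HCVcc-Cre system; cells 1,000/well, compound then virus (~0.5 moi) added 4 h after plating, 44 h culture. Luciferase read 15 sec following 15 min substrate incubation, room temp.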
HCMV inh: human cytomegalovirus inhibition; AID 1259415; 410,000 tested, 4.5% active; activity change, negative = inhibition, % at 57.5 µM; HFF cells, HCMV-luciferase reporter, 72 h; stronger effect = lower value; in the data active = activity change below about -60%; inconclusive = no clear call, values can overlap the other calls; inactive = above about -39%
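Human foreskin fibroblasts infected with luciferase-reporter HCMV at MOI 1 PFU/cell, compounds at two doses. Luciferase measured 72 h post infection; normalized to buffer-only basal and Salinomycin (10uM) controls.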
Lassa entry inh: inhibitors of Lassa virus binding or cell entry | Lassa virus pseudotype entry inhibition, cell reporter | Potency, µM (series often up to 37.9 µM), for inactives: top-dose activity change, negative = inhibition, usual class: inhibitors | 300,000 tested, 1.2% active; calls by dose curve; tested in HEK293 cells; note: potency is the fitted concentration of half-maximal effect; nearly all actives have a fitted effect of over 50% in size
FMDV antiviral: antivirals against foot and mouth disease virus; Potency, µM (doses to about 57.9 µM), inactives show at the highest dose activity change, negative = inhibition, most hits filed as inhibitors; AID 1159524; 410,000 tested, 1.2% active; FMDV antiviral cell-based qHTS; calls by dose curve; tested in HEK293T cells; note: read-out not given here; potency is the fitted concentration of half-maximal effect; nearly all actives have a fitted effect of over 45% in size
The depositor's hits bear a star; ? = inconclusive; . = not tested or not shown; + = active, no number; ! = not active in a repeat; [ ] = another dose, or the depositor's remark. % is set by controls: 0 for no effect and ±100 for the full control effect.

SMILES | Marburg entry inh | HCV inh | HCMV inh | Lassa entry inh | FMDV antiviral
Cc1ccc(S(=O)(=O)N2CCC(C(=O)N3CCC[C@H]3C(=O)NCC(C)C)CC2)cc1 | 3.1%[46.1 µM] | 20.3% | -14.9 | 16.1%[46.1 µM] | 0.0%
CCN(CC1CCCO1)C(=O)c1cc(COc2cc(C)c(Cl)c(C)c2)on1 (stereo not given) | . | -29.3% | 33.1 | . | 27.0%
CCNC(=O)[C@@H]1[C@@H](CO)[C@@H]2Cn3c(cccc3=O)[C@H]1N2C(=O)Nc1cc(F)ccc1F | . | . | 12.5 | . | .
CCOC(=O)c1ccc(N=c2sc(C(=O)OC)cc(=O)n2C2CC2)cc1 | -1.0% | -5.3% | 15.0 | -1.4% | ?
CCN(c1ccc(OC)cc1)S(=O)(=O)c1cc(-c2cc(C)no2)ccc1OC | . | ? | 0.0 | . | -20.6%
Cc1cc(N/N=C/c2cccc([N+](=O)[O-])c2)nc(-n2nc(C)cc2C)n1 | -17.5%[46.1 µM] | ? | ? | 3.4%[46.1 µM] | -20.5%
COCCNC(=O)c1cnn2c1NC(c1ccco1)CC2C(F)(F)F (stereo not given) | 12.0% | 9.5% | -25.5 | 0.5% | 1.5%
CCN(CC)C1CCN(C(=O)c2ccc3nc(Cc4ccc(OC)cc4)oc3c2)C1 (stereo not given) | . | 14.9% | -31.9 | . | -1.3%
c1cc(-c2ccc(CN3CCOCC3)cc2)n2ccnc2c1 | . | . | 0.1 | . | -14.2%
CCC(=O)N1CCN(c2nc(C)nc3sc(C)c(C)c23)CC1 | 4.5% | ? | -68.2* | -5.7% | .
Cc1ccc(S(=O)(=O)n2cc(-c3ccccc3)c3ccccc32)cc1 | . | ? | -70.9* | . | 14.0%
Cc1cc(NC(=O)CCN2C(=O)c3ccccc3C2=O)no1 | 3.8% | 7.6% | 11.2 | 3.9% | -19.4%
COc1ccc(/C=N/NC(=O)c2ccoc2C)cc1COc1c(C)cccc1C | 5.62µM* | ? | -96.8* | ? | 10µM*
Cc1ccc(NC(=O)CSCC(=O)N=c2sccn2C)cc1 | -11.0% | -0.1% | -1.5 | 8.9% | 3.1%
Cc1nn(-c2ccccc2)c(C)c1/C=N/NC(=O)c1cc(C2CC2)[nH]n1 | ? | -10.1% | 10.0 | -20.1% | -2.5%
Cc1nc2c(OCc3ccc(C#N)cc3)cccn2c1N(C)C(=O)CCC1CCCC1 | . | . | -8.2 | . | 22.4µM*
Cc1csc(NC(=O)c2ccc3c(c2)OCO3)n1 | ? | 0.0% | 42.6 | 7.08µM* | 12.1%
COc1ccc(CNC(=O)C2CCN(C(=O)c3csc(Nc4ccc(C)cc4)n3)CC2)cc1 | ? | 11.2µM* | -6.9 | . | 25.1µM*
COc1ccc(N(CCCN2C(=O)c3cccc4cccc(c34)C2=O)C(=O)c2cccc(OC)c2)cc1 | ? | 11.2µM* | -12.1 | ? | -6.8%
CCCS(=O)(=O)c1c(S(=O)(=O)CCC)c2cc(C(C)(C)C)ccn2c1C(=O)c1ccccc1 | ? | . | -63.5* | ? | ?
CCCN(CC(=O)Nc1ccccc1OC)C(=O)CSc1ccc(Br)cc1C | . | 10µM* | 2.5 | . | -22.3%
Cc1ccc(NC(=O)CN(C)C(=O)COC(=O)c2ccc(NC(=O)CC#N)cc2)cc1 | -12.9% | 8.6% | -33.9 | 4.7% | -17.0%
CCN(CC)c1ccc(NC(=O)c2ccco2)c(C)c1 | 14.3% | -13.4% | -5.4 | ? | 10.8%
Oc1ccccc1N1CCN(c2ncnc3scc(-c4ccc(F)cc4)c23)CC1 | ? | 11.2µM* | -81.4* | ? | -9.7%
c1ccc(CN=C(NCc2ccccc2)NCc2ccccc2)cc1 | ? | ? | -14.9 | ? | ?
SMILES | Marburg entry inh | HCV inh | HCMV inh | Lassa entry inh | FMDV antiviral
CCn1cc(C(=O)OCC(=O)NCc2ccccc2Cl)c(=O)c2ccc(C)nc21 | 7.6%[46.1 µM] | -13.0% | -101.8* | -12.6% | -22.7%
COc1cc(OC)cc(C(=O)Nc2ccc(S(=O)(=O)N3CCCCC3c3cccnc3)cc2)c1 (stereo not given) | . | . | -68.2* | ? | ?
OC(c1cccc(CN2CCCCC2)c1)c1ncc(-c2cccc(C(F)(F)F)c2)[nH]1 (stereo not given) | . | . | 35.7 | . | -3.8%
COc1ccc(-c2noc(CNC(=O)c3ccccc3Br)n2)cc1 | -2.0%[46.1 µM] | . | -62.9* | -17.2%[46.1 µM] | -17.9%
Cn1c(=O)c2cc(NC(=S)NCc3ccccc3F)ccc2n1Cc1cccc(C(F)(F)F)c1 | . | . | -68.9* | . | -9.6%
Cc1ccc2c(c1)c(=O)c(C(=O)c1ccncc1)cn2CC(=O)Nc1c(C)cccc1C | . | . | 42.1 | 1.9%[46.1 µM] | ?
COc1ccc(/C=N\NC(=O)c2ccc(F)cc2)cc1COc1cc(F)ccc1[N+](=O)[O-] | -19.7% | 10µM* | 19.5 | ? | 25.1µM*
COc1ccc(-c2ccc(NC(=O)c3ccco3)cc2)nn1 | ? | -19.8% | 7.2 | ? | 11.2µM*
CC(C)CN1C(=O)N[C@@](NC(=O)c2cccnc2)(C(F)(F)F)C1=O | 18.5% | . | . | . | .
C=CCn1c(C)cc(C(=O)CSc2nnc(-c3cccc(S(=O)(=O)N(CC)CC)c3)o2)c1C | -21.6%[46.1 µM] | 8.91µM* | -12.6 | ? | -15.9%
Fc1cc(Br)ccc1Nc1c2c(nc3nc(-c4cccs4)nn13)CCCC2 | . | . | -60.0* | ? | ?
COc1ccc(C(=O)N/N=C/c2ccccc2OC(=O)c2ccccc2)cc1 | 12.6µM* | ? | -97.3* | ? | 61.1%
CC(C)c1cccc(-c2nc3c(NCc4cccc(N(C)C)c4)nccc3[nH]2)c1 | . | . | -0.3 | . | .
COc1ccc(/C=C2/SC(=S)N(CCCC(=O)Nc3cccc(O)c3)C2=O)cc1 | 7.94µM* | ? | -97.1* | ? | 4.2%
N#C/C(=C\c1ccccc1)C(=O)Nc1nncs1 | 6.4%[46.1 µM] | 18.4% | 0.0 | -0.7% | 28.9%
Clc1ncnc2scc(-c3ccccc3)c12 | -18.0% | 3.4% | 12.9 | -2.8% | .
COc1cc(/C=C2/SC(=O)NC2=O)ccc1OC(=O)c1ccco1 | 1.0% | 2.1% | 62.7 | 17.7% | -19.8%
Cc1ccc(-n2nc3c(=O)n(CC(=O)NCc4ccccc4)nc(C)c3c2C)cc1 | . | ? | -28.8 | . | 0.2%
O=C(CSc1nc2ccccc2c(=O)n1-c1ccccc1)N1CCc2ccccc2C1 | ? | 12.6µM* | -94.1* | 10µM* | ?
CCOC(=O)COc1ccccc1/C=C\[N+](=O)[O-] | 16.4µM* | ? | . | 12.6µM* | 14.1µM*
CCN1CCc2c(sc(-n3cccc3)c2C(C)NC(=O)Nc2ccc(Br)cc2)C1 (stereo not given) | . | . | -14.7 | 17.2%[46.1 µM] | 26.8%
Cc1ccc(NC(=O)/C(Cl)=C\c2ccccc2)cc1 | 7.94µM* | -4.7% | -1.4 | 4.47µM* | -5.5%
O=Cc1nccc2ccccc12 | -5.2% | 27.5% | 40.6 | -1.5%[46.1 µM] | -16.8%
CCNS(=O)(=O)c1ccc(CCC(=O)N2CCN(c3ccccc3F)CC2)cc1 | -12.9% | -10.5% | 20.0 | -20.5% | -14.7%
CC(O)(COc1ccccc1)c1ccc2c(c1)CN(Cc1ccc3nsnc3c1)CCO2 (stereo not given) | . | . | . | . | -15.6%

Assay outcomes as filed in PubChem BioAssay.
